The source of these data is ChEMBL document CHEMBL1961873, “Compounds: GSK PKIS; Assays: Nanosyn kinase panel” (2012).

In assay [1] the target is Casein kinase I isoform gamma-2 (Homo sapiens) (UniProt P78368). As to conditions: at 1 µM.
For assay [2], the target named is Casein kinase I isoform gamma-3 (Homo sapiens) (UniProt Q9Y6M4). As to conditions: at 0.1 µM.
For assay [3] the target is unchanged. Particulars: at 1 µM.
Assay [4] deals with Cyclin-dependent kinase 1 (Homo sapiens) (UniProt P06493). As to conditions: at 0.1 µM.
The target is the same in assay [5]. Particulars: at 1 µM.
The target of assay [6] is Cyclin-dependent kinase 2 (Homo sapiens) (UniProt P24941). As to conditions: at 0.1 µM.
Assay [7] has the same target. Particulars: at 1 µM.
Assay [8] shares this target. As to conditions: at 0.1 µM. This is another data set of the same source.
Assay [9] shares this target. Particulars: at 1 µM. This is another data set of the same source.
Assay [10] addresses T1, CDK3/Cyclin E (Homo sapiens) (UniProt P24864+Q00526). Particulars: at 0.1 µM.
Assay [11] has as its target T1, CDK3/Cyclin E (Homo sapiens). As to conditions: at 1 µM.
Assay [12] addresses Cyclin-dependent kinase 4 (Homo sapiens) (UniProt P11802). As to conditions: at 0.1 µM.
For assay [13] the target is unchanged. As to conditions: at 1 µM.
Assay [14] has as its target Cyclin-dependent kinase 5 (Homo sapiens) (UniProt Q00535). Particulars: at 0.1 µM.
For assay [15] the target is unchanged. As to conditions: at 1 µM.
Assay [16] addresses Cyclin-dependent kinase 6 (Homo sapiens) (UniProt Q00534). As to conditions: at 0.1 µM.
The target is the same in assay [17]. As to conditions: at 1 µM.
In assay [18] the target is Dual specificity protein kinase CLK2 (Homo sapiens) (UniProt P49760). Particulars: at 0.1 µM.
Assay [19] has the same target. As to conditions: at 1 µM.
The target in assay [20] is Dual specificity protein kinase CLK3 (Homo sapiens) (UniProt P49761). As to conditions: at 0.1 µM.

SMILES strings stand for the structures.

Casein kinase I isoform gamma-2 (Homo sapiens), sequence (P78368 whole entry, looked up, canonical isoform): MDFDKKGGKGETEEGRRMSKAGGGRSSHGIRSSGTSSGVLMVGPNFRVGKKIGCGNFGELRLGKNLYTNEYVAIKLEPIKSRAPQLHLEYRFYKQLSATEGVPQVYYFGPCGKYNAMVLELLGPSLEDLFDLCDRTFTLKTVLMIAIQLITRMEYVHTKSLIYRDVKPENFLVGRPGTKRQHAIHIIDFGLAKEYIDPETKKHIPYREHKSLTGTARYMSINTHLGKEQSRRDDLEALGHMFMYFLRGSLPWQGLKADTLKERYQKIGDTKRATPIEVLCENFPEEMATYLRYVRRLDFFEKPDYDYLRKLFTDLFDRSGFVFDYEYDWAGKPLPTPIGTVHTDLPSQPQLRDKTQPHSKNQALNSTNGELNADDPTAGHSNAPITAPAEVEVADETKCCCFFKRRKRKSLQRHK
T1 sequence (P24864 whole entry, looked up): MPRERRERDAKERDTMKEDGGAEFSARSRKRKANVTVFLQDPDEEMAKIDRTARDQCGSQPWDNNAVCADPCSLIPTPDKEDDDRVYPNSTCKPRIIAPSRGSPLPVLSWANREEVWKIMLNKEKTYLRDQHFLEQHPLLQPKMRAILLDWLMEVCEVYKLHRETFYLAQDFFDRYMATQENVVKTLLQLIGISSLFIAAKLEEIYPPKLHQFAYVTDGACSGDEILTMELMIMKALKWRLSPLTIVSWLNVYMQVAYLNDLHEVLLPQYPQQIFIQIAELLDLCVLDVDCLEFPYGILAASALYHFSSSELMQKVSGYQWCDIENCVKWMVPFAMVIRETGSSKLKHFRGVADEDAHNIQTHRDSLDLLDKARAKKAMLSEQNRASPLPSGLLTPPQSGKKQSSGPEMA
T1 sequence (Q00526 whole entry, looked up): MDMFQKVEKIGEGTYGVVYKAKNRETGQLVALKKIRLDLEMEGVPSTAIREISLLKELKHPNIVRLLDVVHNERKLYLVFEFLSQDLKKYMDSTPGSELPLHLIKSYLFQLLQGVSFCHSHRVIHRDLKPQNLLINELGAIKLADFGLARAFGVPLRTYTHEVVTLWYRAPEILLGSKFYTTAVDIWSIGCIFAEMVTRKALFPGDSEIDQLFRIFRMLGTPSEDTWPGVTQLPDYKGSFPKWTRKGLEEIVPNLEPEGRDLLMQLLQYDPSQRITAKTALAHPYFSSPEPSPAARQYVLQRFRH
Casein kinase I isoform gamma-3 (Homo sapiens), sequence (Q9Y6M4 whole entry, looked up, canonical isoform): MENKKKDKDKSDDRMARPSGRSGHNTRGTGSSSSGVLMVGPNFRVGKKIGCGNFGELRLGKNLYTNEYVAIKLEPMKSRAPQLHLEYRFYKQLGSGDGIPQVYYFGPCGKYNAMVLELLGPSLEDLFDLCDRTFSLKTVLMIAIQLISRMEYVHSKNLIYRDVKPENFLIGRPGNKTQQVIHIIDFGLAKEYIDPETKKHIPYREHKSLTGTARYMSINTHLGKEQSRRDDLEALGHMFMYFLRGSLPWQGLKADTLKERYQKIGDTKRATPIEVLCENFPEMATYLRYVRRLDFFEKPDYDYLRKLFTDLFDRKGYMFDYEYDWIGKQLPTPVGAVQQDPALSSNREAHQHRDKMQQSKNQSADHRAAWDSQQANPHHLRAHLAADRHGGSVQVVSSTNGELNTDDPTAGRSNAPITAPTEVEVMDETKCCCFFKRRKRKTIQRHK
Cyclin-dependent kinase 4 (Homo sapiens), sequence (P11802 whole entry): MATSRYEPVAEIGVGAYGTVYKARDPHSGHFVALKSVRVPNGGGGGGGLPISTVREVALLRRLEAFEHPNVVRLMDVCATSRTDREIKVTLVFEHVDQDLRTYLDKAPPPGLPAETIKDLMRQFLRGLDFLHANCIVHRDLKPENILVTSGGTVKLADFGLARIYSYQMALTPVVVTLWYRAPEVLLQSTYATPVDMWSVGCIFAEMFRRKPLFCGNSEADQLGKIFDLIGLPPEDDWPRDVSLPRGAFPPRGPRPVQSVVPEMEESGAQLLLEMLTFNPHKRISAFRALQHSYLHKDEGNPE
Dual specificity protein kinase CLK2 (Homo sapiens), sequence (P49760 whole entry, looked up): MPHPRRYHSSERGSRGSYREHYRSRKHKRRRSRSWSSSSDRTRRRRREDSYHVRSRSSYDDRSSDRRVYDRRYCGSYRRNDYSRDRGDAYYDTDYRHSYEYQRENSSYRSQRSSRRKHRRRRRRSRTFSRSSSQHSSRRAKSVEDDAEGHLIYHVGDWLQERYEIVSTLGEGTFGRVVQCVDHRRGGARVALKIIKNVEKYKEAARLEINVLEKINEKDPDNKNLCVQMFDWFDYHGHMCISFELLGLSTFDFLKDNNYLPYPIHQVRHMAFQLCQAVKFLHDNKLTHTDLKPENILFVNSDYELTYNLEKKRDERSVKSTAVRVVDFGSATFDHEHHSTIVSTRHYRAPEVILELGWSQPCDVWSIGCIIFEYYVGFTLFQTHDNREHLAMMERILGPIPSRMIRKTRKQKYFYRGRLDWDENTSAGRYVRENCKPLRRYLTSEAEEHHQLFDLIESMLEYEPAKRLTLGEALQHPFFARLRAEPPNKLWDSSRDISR
Cyclin-dependent kinase 1 (Homo sapiens), sequence (P06493 whole entry, looked up): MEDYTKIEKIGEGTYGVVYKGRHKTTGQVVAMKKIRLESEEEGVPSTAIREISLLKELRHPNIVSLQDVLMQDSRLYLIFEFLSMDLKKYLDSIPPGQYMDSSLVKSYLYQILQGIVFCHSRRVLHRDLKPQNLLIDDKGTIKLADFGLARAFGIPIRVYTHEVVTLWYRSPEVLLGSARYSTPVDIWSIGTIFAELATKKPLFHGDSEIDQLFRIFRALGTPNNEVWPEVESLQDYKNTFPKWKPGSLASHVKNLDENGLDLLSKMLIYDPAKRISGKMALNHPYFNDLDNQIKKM
Dual specificity protein kinase CLK3 (Homo sapiens), sequence (P49761 whole entry, looked up): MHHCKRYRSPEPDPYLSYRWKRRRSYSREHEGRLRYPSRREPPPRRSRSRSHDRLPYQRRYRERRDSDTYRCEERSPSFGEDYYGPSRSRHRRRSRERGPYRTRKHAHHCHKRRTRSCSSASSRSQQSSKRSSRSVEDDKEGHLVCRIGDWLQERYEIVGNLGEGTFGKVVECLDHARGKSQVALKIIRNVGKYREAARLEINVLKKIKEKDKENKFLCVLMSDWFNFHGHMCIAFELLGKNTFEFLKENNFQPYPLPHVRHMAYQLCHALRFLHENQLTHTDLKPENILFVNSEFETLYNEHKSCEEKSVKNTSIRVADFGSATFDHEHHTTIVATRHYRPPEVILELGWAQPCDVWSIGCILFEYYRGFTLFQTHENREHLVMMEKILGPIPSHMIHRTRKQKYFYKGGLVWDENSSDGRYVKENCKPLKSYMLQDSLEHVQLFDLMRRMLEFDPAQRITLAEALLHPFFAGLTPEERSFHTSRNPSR
Cyclin-dependent kinase 5 (Homo sapiens), sequence (Q00535 whole entry, looked up): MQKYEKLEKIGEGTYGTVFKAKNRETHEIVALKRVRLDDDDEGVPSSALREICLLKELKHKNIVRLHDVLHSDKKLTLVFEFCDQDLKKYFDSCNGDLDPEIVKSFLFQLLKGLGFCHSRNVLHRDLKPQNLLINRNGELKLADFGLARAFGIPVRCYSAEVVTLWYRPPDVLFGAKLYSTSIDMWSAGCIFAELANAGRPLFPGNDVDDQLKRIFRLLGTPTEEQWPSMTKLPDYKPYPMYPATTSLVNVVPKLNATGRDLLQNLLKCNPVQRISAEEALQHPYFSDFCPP
Cyclin-dependent kinase 6 (Homo sapiens), sequence (Q00534 whole entry): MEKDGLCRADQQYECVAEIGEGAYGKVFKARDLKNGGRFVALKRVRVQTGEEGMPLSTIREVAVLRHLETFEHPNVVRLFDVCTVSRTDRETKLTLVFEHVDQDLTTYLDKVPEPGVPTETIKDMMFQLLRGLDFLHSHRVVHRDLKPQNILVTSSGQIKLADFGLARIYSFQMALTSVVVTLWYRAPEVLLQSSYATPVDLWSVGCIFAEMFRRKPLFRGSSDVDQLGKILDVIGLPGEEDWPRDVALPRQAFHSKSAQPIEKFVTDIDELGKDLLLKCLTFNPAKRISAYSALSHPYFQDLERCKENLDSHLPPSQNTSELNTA

For the compound `CS(=O)(=O)CCNCc1coc(-c2ccc3ncnc(Nc4ccc(OCc5ccccc5)cc4)c3c2)c1`, the inhibition (as a rule, the relative decrease from the control value, in per cent) in assay [1] came out at 1.86%; in assay [2], 1.74%; in [3], 1.31%; in assay [4], 2.51%; in assay [5] it was 1.71%; in [6], 2.91%. Also, the inhibition in [7] is 2.02%; in assay [8] it was 1.53%; in assay [9] it was 3.24%; in [10], -3.62%; in [11], -1.98%; in assay [12], 1.27%. For the same compound, the inhibition in assay [13] came to 3.49%; in [14], 0.65%; in [15], 2.1%; in [16], 0.39%; in [17] it was 3.6%; in assay [18], 3.24%. For the same compound, the inhibition in assay [19] is 1.86%; in assay [20], -0.2%.
In the case of `O=S(=O)(CCNCc1ccc(-c2ccc3ncnc(Nc4ccc(OCc5cccc(F)c5)c(Cl)c4)c3c2)o1)c1ccccc1`, the inhibition was 5.75% in [1]; 4.59% in assay [2]; 5.14% in [3]; 0.29% in [4]; 1.65% in assay [5]; 2.32% in [6]. Moreover, the inhibition in assay [7] is 2.63%; in assay [8] it was 3.6%; in assay [9], 5.45%; in assay [10], 0.01%; in [11] it was -1.98%; in [12] it was 4.84%. For the same compound, the inhibition in assay [13] was 5.57%; in assay [14], 0.05%; in [15], 1.21%; in [16] it was 0.74%; in assay [17], 2.65%; in [18] it was 0.01%. Also, the inhibition came out at 1.31% in assay [19] and 0.95% in [20].
`COc1ccc(-c2nn3ncccc3c2-c2ccnc(Nc3ccc4c(c3)OCCO4)n2)cc1`: the inhibition in assay [1] worked out at 3.08%; in assay [2] it was 0.17%; in assay [3], 1.38%; in assay [4] it was 0.5%; in [5], 1.38%; in assay [6] it was 0.22%. The inhibition is 0.43% in [7]; -0.84% in [8]; -0.22% in assay [9]; -2.12% in assay [10]; -2.16% in assay [11]; -0.27% in assay [12]. Further, the inhibition in assay [13] was 2.65%; in assay [14], -0.08%; in assay [15], 2.41%; in assay [16], -4.12%; in [17], -0.81%; in [18] it was 0.37%. For the same compound, the inhibition was 0.98% in [19] and -0.22% in assay [20].
As to `CN1CCC(n2cnc(-c3ccc(F)cc3)c2-c2ccnc(Nc3ccccc3)n2)CC1`, the inhibition came to 35.2% in assay [1]; 12.4% in assay [2]; 61.7% in assay [3]; 0.37% in assay [4]; 2.52% in assay [5]; 0.89% in [6]. For the same compound, the inhibition in assay [7] is -0.3%; in assay [8] it was 1.14%; in assay [9] it was 2.14%; in [10], 2.38%; in assay [11], -2.19%; in assay [12], 1.36%. For the same compound, the inhibition was determined as 2.55% in [13]; 0.25% in assay [14]; 1% in assay [15]; 3.89% in [16]; 0.2% in assay [17]; 1.64% in assay [18]. Also, the inhibition in [19] was 1.56%; in assay [20] it was 0.75%.
As to `CCN(CC)S(=O)(=O)c1ccc(OC)c(Nc2ncc(-c3ccccc3)o2)c1`, the inhibition in assay [1] is -0.29%; in assay [2], -0.78%; in assay [3], 1.34%; in [4], 0.99%; in [5] it was 5.32%; in assay [6] it was 2.02%. Further, the inhibition in assay [7] was 5.22%; in assay [8] it was 3.09%; in [9], 3.61%; in assay [10], 1.42%; in assay [11] it was -0.01%; in [12], 1.62%. Also, the inhibition was 2.74% in [13]; 0.99% in [14]; 2.21% in [15]; 5.19% in assay [16]; 2.95% in assay [17]; 4.15% in [18]. The inhibition in [19] was 40.3%; in assay [20], 0.64%.
As to `c1ccc(-c2nc3n(c2-c2ccc4c(c2)OCO4)CCC3)nc1`, the inhibition in assay [1] turned out to be 1.81%; in assay [2], 0.57%; in assay [3], 4.18%; in assay [4], 0.17%; in assay [5] it was 1.42%; in [6] it was 1.58%. Moreover, the inhibition is -5.6% in assay [7]; 2.41% in [8]; 3.84% in assay [9]; 2.37% in assay [10]; 0.43% in [11]; 2.02% in assay [12]. The inhibition in assay [13] was 2.7%; in [14], 0.64%; in [15], 1.86%; in assay [16] it was -1.72%; in assay [17], 3.55%; in [18], 0.44%. Moreover, the inhibition in assay [19] is -1.18%; in [20], 3.62%.
As for `COc1ccc(-c2cc(-c3c[nH]nc3-c3ccccn3)ccn2)cc1`, the inhibition came out at 5.19% in assay [1]; 3.68% in assay [2]; 6.59% in assay [3]; 0.11% in [4]; 1.79% in [5]; 1.84% in assay [6]. Further, the inhibition in [7] worked out at 7.74%; in assay [8], 4.73%; in assay [9], 5.82%; in [10] it was 2.59%; in [11] it was 0.46%; in assay [12], 2.18%. Moreover, the inhibition in assay [13] was 1.82%; in assay [14] it was 1.02%; in assay [15], 1.41%; in [16], 4.13%; in assay [17], -0.9%; in assay [18], 0.77%. Also, the values for the inhibition in [19] and in assay [20] were 0.26% and 3.07%, respectively.
